Source: article PMC7826789 (International Journal of Molecular Sciences, 2021)

Tests used:
Conditions in all cases: Compound Concentration (nM):1000
[1] = tested on: FLT3(K663Q)
[2] = tested on: FLT3(N841I)
[3] = tested on: FLT3(R834Q)
[4] = tested on: FLT3-autoinhibited
[5] = tested on: FLT3
[6] = tested on: FLT4
[7] = tested on: FRK
[8] = tested on: FYN
[9] = tested on: GAK
[10] = tested on: T1, GCN2(Kin.Dom.2,S808G)
T1 construct: gene EIF2AK4
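Also: KINOMEscan scanMAX binding as percent activity remaining versus control; lower means stronger binding.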

| SMILES | Percent Control [1] | Percent Control [2] | Percent Control [3] | Percent Control [4] | Percent Control [5] | Percent Control [6] | Percent Control [7] | Percent Control [8] | Percent Control [9] | Percent Control [10] |
| --- | --- | --- | --- | --- | --- | --- | --- | --- | --- | --- |
| Cl.O=C(O[C@H]1CN[C@H](C#Cc2cc3ncnc(Nc4ccc5c(cnn5Cc5ccccc5)c4)c3s2)C1)N1CCOCC1 [GSK200398A] | 66% | 100% | 92% | 89% | 77% | 100% | 90% | 81% | 88% | 44% |
| Cl.O=S1CCN(Cc2ccc(-c3ccc4ncnc(Nc5ccc(OCc6ccccc6)c(F)c5)c4c3)o2)CC1 [GW576924A] | 93% | 100% | 100% | 87% | 90% | 100% | 100% | 100% | 100% | 100% |
| COC(=O)Nc1nc2ccc(Oc3ccc(NC(=O)Nc4cc(C(F)(F)F)ccc4F)cc3)cc2s1.Cl [GW693917A] | 1% | 89% | 11% | 65% | 2.4% | 2.4% | 15% | 52% | 97% | 100% |
| Cl.O=C(Nc1ccc(Oc2ccc3[nH]c(NC(=O)c4ccco4)nc3c2)cc1)Nc1cc(C(F)(F)F)ccc1F [GW683134A] | 0.6% | 8.4% | 5.6% | 92% | 1.3% | 1.5% | 40% | 71% | 100% | 90% |
| O=C(Nc1n[nH]c2nc(-c3ccc(O)cc3)c(Br)cc12)C1CC1 [SB-725317] | 66% | 100% | 72% | 96% | 64% | 84% | 100% | 100% | 81% | 96% |
| Cc1cc(O)cc(C)c1/C=C/c1cncc(C(N)=O)c1 [GW435821X] | 99% | 100% | 81% | 100% | 95% | 100% | 45% | 70% | 75% | 100% |
| Cl.c1ccc(Cc2nc3ccc(Nc4ncnc5ccccc45)cc3[nH]2)cc1 [GR269666A] | 90% | 100% | 100% | 86% | 72% | 100% | 100% | 100% | 100% | 100% |
| NS(=O)(=O)c1ccc(Nc2ncc(-c3ccccc3)o2)cc1 [GW572399X] | 9.2% | 21% | 14% | 2% | 11% | 100% | 100% | 100% | 99% | 80% |
| C/C(Nc1ccc(S(N)(=O)=O)cc1)=C1/C(=O)Nc2ccccc21 [GW335962X] | 60% | 83% | 40% | 7.7% | 56% | 100% | 96% | 90% | 61% | 100% |
| CN(C)CCNC(=O)Nc1ccc(N(C)c2ccnc(Nc3ccc(CS(C)(=O)=O)cc3)n2)cc1.Cl [GW830900A] | 89% | 5.6% | 16% | 27% | 2.9% | 54% | 99% | 93% | 13% | 100% |
| Cl.O=C(Nc1ccc(Oc2ccc3[nH]c(NC(=O)c4ccccc4)nc3c2)cc1)Nc1cc(C(F)(F)F)ccc1F [GW709042A] | 2.6% | 0% | 15% | 90% | 2.4% | 12% | 71% | 100% | 100% | 84% |
| NS(=O)(=O)c1ccc(N/N=C2\C(=O)Nc3ccc(C(=O)NCCc4c[nH]cn4)cc32)cc1 [GW300660X] | 100% | 100% | 45% | 100% | 90% | 100% | 100% | 100% | 100% | 100% |
| CCn1c(-c2nonc2N)nc2c(C#CC(C)(C)O)nc(OCCNC)cc21.Cl [GSK949675] | 100% | 100% | 78% | 100% | 100% | 75% | 100% | 100% | 100% | 89% |
| COc1ccc2cc(-c3c(-c4ccncc4)nc(-c4ccc(S(C)(=O)=O)cc4C)n3C)ccc2c1 [SB-633825] | 93% | 96% | 95% | 100% | 92% | 54% | 76% | 78% | 59% | 100% |
| Nc1ncnc2occ(-c3ccc(NC(=O)Nc4cc(C(F)(F)F)ccc4F)cc3)c12 [GW770249X] | 0.5% | 0% | 0% | 33% | 0.1% | 0.7% | 12% | 95% | 100% | 99% |
| NS(=O)(=O)c1ccc(N/N=C2\C(=O)Nc3ccc(C(=O)NCc4ccncc4)cc32)cc1 [GW300657X] | 92% | 50% | 68% | 74% | 82% | 77% | 100% | 96% | 66% | 100% |
| COc1ccc2[nH]c3c4[nH]c5ccc(OC)cc5c4c4c(c3c2c1)C(=O)NC4=O [GW296115X] | 9.7% | 0% | 6.3% | 53% | 28% | 71% | 88% | 84% | 0.3% | 74% |
| COc1cccc(-n2ncc3c(N/N=C/c4ccncc4)ncnc32)c1 [GW784752X] | 75% | 36% | 77% | 85% | 76% | 100% | 100% | 75% | 48% | 65% |
| COc1ccc2c(-c3ccnc(Nc4cccc(OC(F)(F)F)c4)n3)cnn2n1 [GW810372X] | 30% | 55% | 73% | 86% | 23% | 100% | 100% | 100% | 66% | 85% |
| CN1CCN(C(=O)c2ccc(NC(=O)Nc3ccc(N(C)c4ccnc(Nc5ccc(CS(C)(=O)=O)cc5)n4)cc3)cc2)CC1.Cl [GW830263A] | 0% | 0% | 0% | 7.3% | 1.5% | 2% | 80% | 98% | 18% | 100% |

| SMILES | Percent Control [1] | Percent Control [2] | Percent Control [3] | Percent Control [4] | Percent Control [5] | Percent Control [6] | Percent Control [7] | Percent Control [8] | Percent Control [9] | Percent Control [10] |
| --- | --- | --- | --- | --- | --- | --- | --- | --- | --- | --- |
| COc1cc(N2CCN(C(C)C)CC2)ccc1Nc1nc(Nc2ccc(F)cc2C(=O)NC[C@@H](O)CO)c2cc[nH]c2n1 [GSK1392956A] | 100% | 74% | 100% | 95% | 78% | 85% | 100% | 100% | 6.9% | 48% |
| CN(C)c1cc2c(Nc3ccc4c(cnn4Cc4ccccc4)c3)ncnc2cn1 [GW282974X] | 79% | 100% | 95% | 93% | 73% | 100% | 100% | 90% | 76% | 100% |
| CC(C)COC(=O)c1ccc2c(c1)/C(=C/Nc1ccc(S(N)(=O)=O)cc1)C(=O)N2 [GW416981X] | 42% | 11% | 18% | 45% | 42% | 100% | 100% | 98% | 40% | 96% |
| NS(=O)(=O)c1ccc(N/N=C2\C(=O)Nc3ccc(Cl)cc32)cc1 [GW280670X] | 18% | 100% | 68% | 15% | 21% | 100% | 100% | 100% | 100% | 100% |
| CC1=C(C(=O)Nc2ccc3[nH]ncc3c2)C(c2ccc(Cl)c(Cl)c2)CC(=O)N1 (stereo not shown) [GSK299115A] | 78% | 100% | 93% | 100% | 100% | 100% | 63% | 70% | 95% | 100% |
| COc1cc2ncn(-c3cc(O[C@H](C)c4ccccc4Cl)c(C(N)=O)s3)c2cc1OC [GSK237701A] | 6.5% | 3.3% | 14% | 95% | 21% | 9.4% | 100% | 100% | 17% | 31% |
| CCS(=O)(=O)c1ccc(OC)c(Nc2ncc(-c3cccc(OC)c3)o2)c1 [GW580509X] | 10% | 0% | 18% | 40% | 5.9% | 13% | 39% | 48% | 38% | 82% |
| COc1cc(C=NNc2ncnc3c2cnn3-c2ccccc2)ccc1O [GW513184X] | 63% | 27% | 72% | 100% | 34% | 97% | 100% | 90% | 100% | 49% |
| COc1cccc(-c2c[nH]c3c(N/N=C/c4ccncc4)ncnc23)c1 [GW814408X] | 76% | 12% | 19% | 66% | 26% | 90% | 100% | 66% | 11% | 8.3% |
| COc1ccccc1-c1cc(/C=C2\C(=O)Nc3ncc(Br)cc32)cc(Br)c1O [GW442130X] | 100% | 85% | 87% | 100% | 100% | 96% | 100% | 93% | 83% | 79% |
| O=C1Nc2ccc(C(=O)c3ccco3)cc2C1=Cc1cc(Cl)c(O)c(Cl)c1 [GW406108X] | 83% | 54% | 73% | 84% | 71% | 100% | 100% | 92% | 5.9% | 71% |
| NS(=O)(=O)c1ccc(N/N=C2\C(=O)Nc3ccc(-c4cnco4)cc32)cc1 [GW276655] | 79% | 70% | 42% | 61% | 100% | 67% | 81% | 81% | 70% | 89% |
| CCc1ccc(Oc2nccc(-c3c(-c4ccc(F)cc4)ncn3C3CCNCC3)n2)cc1 [SB-242719] | 96% | 69% | 90% | 100% | 71% | 95% | 99% | 96% | 84% | 100% |
| CC1=C(C(=O)Nc2ccc3[nH]ncc3c2)C(c2ccc3ccccc3c2)CC(=O)N1 (stereo not shown) [GSK270822A] | 100% | 80% | 98% | 100% | 89% | 100% | 61% | 83% | 90% | 100% |
| CCS(=O)(=O)c1ccc(OC)c(Nc2ncc(-c3cccc(F)c3)o2)c1 [GW621970X] | 7.9% | 56% | 29% | 7.9% | 5% | 5% | 16% | 26% | 63% | 71% |
| COc1cc2ncnc(Nc3ccc4c(cnn4Cc4ccccc4)c3)c2cc1OC.Cl [GW282449A] | 49% | 47% | 83% | 100% | 45% | 95% | 100% | 100% | 90% | 100% |
| COc1cc(/C=N/Nc2ncnc3[nH]ncc23)ccc1O [GW578748X] | 75% | 100% | 56% | 84% | 71% | 100% | 100% | 92% | 13% | 18% |
| C[C@@H](Oc1cc(-n2cnc3ccc(OC4CCN(C)CC4)cc32)sc1C(N)=O)c1ccccc1Cl [GSK579289A] | 17% | 8.1% | 18% | 87% | 18% | 81% | 93% | 86% | 69% | 39% |
| COc1cc(C)c(N(C)C(=O)CN(C)C)cc1Nc1nc(Nc2cccc(F)c2C(N)=O)c2cc[nH]c2n1 [GSK2219385] | 100% | 93% | 100% | 100% | 91% | 100% | 100% | 100% | 56% | 100% |
| COc1ccc(COc2ccc(Cc3cnc(N)nc3N)cc2OC)cc1 [GW632580X] | 79% | 75% | 97% | 99% | 100% | 90% | 100% | 100% | 95% | 100% |
